# Sampled rows, rich in hits. Any-hit rate of the full collection: about 1.6%.
# PERK inh – blocks human PERK kinase; CHO PERK-DD fusion, SEAP luminescence translation reporter; inhibition, % at 5.6 µM; Q9NZJ5; AID 1416; actives 0.17% (n = 220,000);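 active = inhibition above the mean inhibition of all tested compounds plus 3 SD, set separately per screening campaign, cut at about 2.9% in these data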;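 also: PERK kinase domain activated by AP20187 dimerizer at 100 nM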
# V-ATPase pH – regulators of yeast V-ATPase proton transport | response, % at 10 µM | AID 504577 | actives 0.37% (n = 350,000) | S. cerevisiae, pHLuorin cytosolic pH fluorescence; in the data active = response mostly above about 7.3%, no sharp cut-off; inactive = mostly below about 5.4%; also: actives read high
# Rce1 inh – yeast Ras-converting enzyme inhibition. Q03530. yeast membranes, quenched prenylated peptide cleavage fluorescence. calls only. actives 0.27% (n = 290,000). AID 2563;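 active = fall in fluorescence gain of 50% or more versus controls, with final raw signal at or below 3038400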
# Target sequence (Q03530 whole entry, looked up): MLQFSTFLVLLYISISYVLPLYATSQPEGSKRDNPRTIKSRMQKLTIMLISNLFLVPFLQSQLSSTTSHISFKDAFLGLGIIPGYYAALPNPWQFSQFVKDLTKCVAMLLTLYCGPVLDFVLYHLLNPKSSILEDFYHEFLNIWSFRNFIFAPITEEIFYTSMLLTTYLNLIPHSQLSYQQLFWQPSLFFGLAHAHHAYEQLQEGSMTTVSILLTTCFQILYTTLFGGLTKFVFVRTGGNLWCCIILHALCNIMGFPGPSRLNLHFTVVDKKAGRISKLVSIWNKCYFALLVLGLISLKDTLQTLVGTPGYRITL
# CR mimetic SO – yeast age-related superoxide inhibition as caloric restriction mimetic; S. cerevisiae aged cells, superoxide DHE fluorescence; hits give low values; superoxide response (% of plate mean), % at 10 µM; actives 0.18% (n = 330,000);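 active = superoxide response under a set limit, about three screen SD below normal, cut at about 65% in these data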;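 also: yeast aged for seven days with compound at 30 °C before DHE staining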
# NALP1 yeast inh – NALP1 inhibition | S. cerevisiae NALP1/ASC/caspase-1 growth, X-gal OD620, 72 h | inhibition, % at 10 µM | actives 0.61% (n = 280,000); in the data active = inhibition mostly above about 24%, no sharp cut-off; inactive = mostly below about 32%
# NLRP3 yeast inh – blocks the NALP3 inflammasome reconstituted in yeast. Yeast reconstituted NLRP3/ASC/caspase-1, beta-gal luminescence, 24 h. inhibition, % at 10 µM. actives 0.39% (n = 330,000);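 active = inhibition of 50% or more; inactive = inhibition below 50%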
# A number is an active result; - = inactive; . = no result given; + = active, no number.
SMILES,PERK inh,V-ATPase pH,Rce1 inh,CR mimetic SO,NALP1 yeast inh,NLRP3 yeast inh
CCCCN1C(=O)C(CC(=O)NC2CCCC2)CC(C(=O)N(C(C)C)C(C)C)=C1C (stereo unspecified),.,-,.,.,.,.
CCO[C@@H]1OC(C(=O)O)=C[C@H](c2csc3ccccc23)[C@H]1CCCO,-,-,-,-,-,-
CCc1c(C)c(C#N)c2nc3ccccc3n2c1NCCN(C)C,-,-,-,-,32,-
CC1CCCCC12NC(=O)N(CC(=O)Nc1ccc(S(=O)(=O)N3CCOCC3)cc1)C2=O (stereo unspecified),-,-,-,-,-,-
CC1C/C(=C\c2cccnc2)C(=O)/C(=C/c2cccnc2)C1 (stereo unspecified),-,-,.,-,68,.
C[C@H]1C(=O)N(C)CCN1C(=O)c1ccccc1OC1CCN(S(C)(=O)=O)CC1,-,-,-,-,24.0,-
O=c1cc(-c2ccccc2)nc2nc(CCc3ccccc3)[nH]n12,-,16,-,-,-,-
Cc1ccc(N(CC(=O)NC(C)C)C(=O)CCC(=O)Nc2ccccn2)c(C)c1,.,-,.,.,.,.
O=C(O)CCCn1nc(-c2ccccc2)c2ccccc21,-,-,-,-,-,-
CCCCN1C(=O)C(CC(=O)NCCN2CCOCC2)CC(C(=O)N(C)C)=C1C (stereo unspecified),.,-,.,.,.,.
COCCn1c(SCC(=O)Nc2cc(C)cc(C)c2)nc2ccccc2c1=O,.,-,-,-,-,-
O=[N+]([O-])c1ccc(OCC(O)CN2CCN(c3ccccc3F)CC2)cc1 (stereo unspecified),-,-,-,-,46,-
COC(=O)CNC(=O)Cn1ccc2ccccc2c1=O,-,-,-,-,-,-
Brc1ccc(-c2nnc3ccc(N4CCN(c5ccccc5)CC4)nn23)cc1,-,-,-,-,30,-
Cc1ccc(NC(=O)/C=C\C(=O)NCC(=O)O)cc1C,-,-,-,-,57,-
Cc1ncsc1CCOC(=O)c1ccc(N2CCOCC2)c([N+](=O)[O-])c1,-,-,-,-,-,-
CC(=O)NCc1c(Cl)cccc1-n1cccc1,3.3,-,-,-,-,-
Cc1ccc(CNc2ccc(N3CCOCC3)cc2)cc1,.,11,.,-,-,-
Cc1ccc(C(=O)O/N=C/c2c(N3CCOCC3)n(C)c3ccccc23)cc1,-,-,-,-,-,-
CC(=O)Nc1ccc(S(=O)(=O)N2CCN(C)CC2)cc1,3.1,-,-,-,-,-
CCOc1ccc(CCNC(=O)COC(=O)Cn2nc(C)c([N+](=O)[O-])c2C)cc1OCC,.,-,-,-,.,-
COc1cc(NCCCn2cnc3c(OC)ncnc32)cc(OC)c1OC,.,-,.,.,.,.
COC(=O)[C@H]1C[C@H](OC(=O)NCc2ccccc2F)[C@@]2(O)CN(S(=O)(=O)c3ccc(C)cc3)CC2[C@H]1C(=O)OC (stereo partly specified),.,-,.,.,.,.
COc1ccc(C(=O)Nc2cc(OC)c(NC(=O)Nc3ccccc3)cc2OC)cc1,.,-,.,.,.,.
Fc1cccc(-c2cc3nc(-c4ccccc4)cc(N4CCC5(CC4)OCCO5)n3n2)c1,-,-,+,-,-,-
SMILES,PERK inh,V-ATPase pH,Rce1 inh,CR mimetic SO,NALP1 yeast inh,NLRP3 yeast inh
CN(C(=O)COC(=O)COc1ccc2ccccc2c1)c1ccccc1,.,-,.,.,.,.
COc1cccc(C#Cc2cnc3c(c2)C(=O)N([C@@H](C)CO)C[C@H](C)[C@H](CN(C)C(=O)C2CCC2)O3)c1,.,-,.,.,.,.
CCC(=O)OCC(=O)c1c(N)n(Cc2ccccc2)c(=O)n(C)c1=O,-,-,-,-,32.1,-
Cc1ccc(-n2nnnc2SCC(=O)N2CCc3ccccc3C2)c(C)c1,-,-,-,-,-,-
CC(C)(C)OC(=O)N(Cc1ccccc1)Cc1cccc(OCc2cccc(NC(=O)c3ccccc3)c2)c1,.,-,.,.,.,.
CCCCCCCN1C2=NCCN2c2ccccc21,-,22,-,-,-,-
CCN1CCN(Cc2c(O)ccc3c(=O)c(-c4ccccc4OC)coc23)CC1,-,-,+,-,-,-
Cc1ccc(NC(=O)N2CCCC2)cc1Cl,-,-,-,-,38,-
CC(NC(=O)c1ccco1)C1CCCO1 (stereo unspecified),-,-,-,-,44,-
CC(CCc1ccc(O)cc1)N(C)CCc1ccccc1 (stereo unspecified),-,-,-,-,25.8,-
Cc1ccc(Nc2nc(-c3sc(N)nc3C)cs2)cc1,.,14,-,-,-,-
O=C(NNC(=O)c1cc(S(=O)(=O)N2CCOCC2)ccc1Cl)c1ccc(F)cc1,.,-,.,.,.,.
CCCn1c(N)c(N2CCCCC2)c(=O)n(CC(=O)Nc2ccccc2C)c1=O,-,-,-,-,37,-
COc1ccc(OCc2nc(-c3ccc(F)c(F)c3)cs2)cc1,3.3,-,.,-,-,-
Cc1ccc(O)c(N=Cc2sc3ccccc3c2Cl)c1,-,-,-,-,-,-
Cc1ccc(NCCC(=O)c2cccc([N+](=O)[O-])c2)c(C)c1,-,-,-,-,-,-
Cc1c(Cl)c([N+](=O)[O-])nn1CC(=O)N1CCCc2ccccc21,-,-,+,-,-,-
Cc1ccc(C(=O)O)cc1N=Cc1cc(Br)cc(Br)c1O,-,-,-,-,70,.
N#CC(C#N)=C1SC(=Nc2ccccc2)C(=Nc2ccccc2)N1c1ccccc1,.,-,.,.,.,.
O=C(Nc1ccc2c(c1)OCCO2)c1ccc(Br)cc1,.,-,.,-,-,-
COc1ccc(/C=C/C(=O)Nc2ccc(S(=O)(=O)Nc3onc(C)c3C)cc2)cc1OC,.,-,-,-,-,-
CCOC(=O)N1CCN(c2c(NCCCN(CC)CC)c(=O)c2=O)CC1,-,-,-,-,45,-
Cc1ccc(NC(=O)CCC(=O)NNC(=O)c2ccccc2)c(C)c1,-,-,-,-,-,-
O=S(=O)(c1cccs1)N1CCN(c2ccccc2)CC1,.,-,-,-,-,-
O=C(CCSCc1cccc(Cl)c1)NCCc1ccc(Cl)cc1,-,58,-,-,-,-
SMILES,PERK inh,V-ATPase pH,Rce1 inh,CR mimetic SO,NALP1 yeast inh,NLRP3 yeast inh
CCCCc1c(C)nc2c(OC)cccc2c1SCC(=O)O,4.2,-,-,-,-,-
CCOC(=O)c1c(-c2ccccc2)cn2ccccc12,-,-,-,-,25,-
COc1ccc(CN2C(=O)C(CC(=O)NCc3cccs3)CC(C(=O)N(C(C)C)C(C)C)=C2C)cc1 (stereo unspecified),.,-,.,.,.,.
CCC(=O)N(C)C[C@@H]1Oc2ncc(Br)cc2C(=O)N([C@H](C)CO)C[C@H]1C,.,-,.,.,.,.
OC(COC(c1ccc(Cl)cc1)c1ccc(Cl)cc1)CN1CCN(c2ccccn2)CC1 (stereo unspecified),-,-,-,-,45,-
COc1ccc(-n2cc(CNCCc3cnc[nH]3)c(-c3cccc(F)c3)n2)cc1,-,-,-,-,27,-
COc1cc(NC(=O)c2cccs2)cc(OC)c1,-,-,-,-,65,-
CC(=O)N1CCc2c(sc(NC(=O)c3ccc(S(=O)(=O)N(C)CC4CCCO4)cc3)c2C(N)=O)C1 (stereo unspecified),.,-,.,.,.,.

# High-throughput results: PubChem, several laboratories
